# Screens from PubChem.
# ROS inducer: raises reactive oxygen species in U2OS cancer cells. U2OS ROS induction, H2DCF-DA fluorescence. ROS induction (% of piperlongumine), % at 10 µM. 2% of 46,000 active; in the data active = ROS induction above about 79%, passing the limit was not always enough;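 also: 0% = DMSO vehicle median and 100% = reference compound median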
# PD-1 reversal: activators reversing PD-1 mediated T-cell inhibition. primary human CD4 T cells, PD-L1 beads, CellTiter-Glo 96 h. activation, % (test concentration not listed). 29,000 tested, under 10 active; call rule not given here;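 also: 0% = median vehicle wells and 100% = positive control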
# YB-1 expr inh: YB-1 expression inhibition; U2OS, qRT-PCR YB-1 vs CDIP delta delta Cp, 16 h; hits give high values; zero = DMSO, each unit about twofold; delta delta Cp (YB-1 minus CDIP) (no concentration beside the values); 0.37% of 30,000 active;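 active = delta delta Cp rounded down to an integer at or above 3, about 3 SD of DMSO wells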;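 also: higher means less YB-1 transcript or more CDIP transcript relative to DMSO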
# * hit, by the source's call; ? = inconclusive; . = no result shown. The list is not random: actives were taken first. Their share in the collection is about 2.1%.
SMILES,ROS inducer,PD-1 reversal,YB-1 expr inh
COC(=O)C1=CN(c2ccc(F)cc2)C=C(C(=O)OC)C1c1cccc(O)c1,44,.,.
N=c1oc2ccc3ccccc3c2cc1C(=O)Nc1ccccc1,47,0,-0.57
C[C@H](CO)N1C[C@H](C)[C@@H](CN(C)Cc2ccc(-c3ccccc3)cc2)Oc2c(NC(=O)C3CC3)cccc2C1=O,173*,.,0.73
COCCOC(=O)N1C(=O)[C@@]2(c3ccccc31)[C@H](c1ccc(O)cc1)N1[C@H](c3ccccc3)[C@H](c3ccccc3)OC(=O)[C@H]1[C@@H]2C(=O)N1CCc2cc(OC)c(OC)cc2C1,11,.,-0.078
O=C(Nc1cccc(F)c1)c1cc(S(=O)(=O)N2CCCCC2)ccc1F,-4,.,.
COc1ccc(NC(=O)N(C)C[C@H]2Oc3ccc(NC(=O)C4CC4)cc3CC(=O)N([C@H](C)CO)C[C@H]2C)cc1,-15,1,0.025
COc1ccc(S(=O)(=O)n2c(SCc3ccc(C(F)(F)F)cc3)nc3ccccc32)cc1,-6,.,.
CCC(Sc1nnc2c3ccccc3n(CC)c2n1)C(=O)NC(C)c1ccccc1 (stereo not drawn),18,.,.
O=C(Oc1ccc(N(Cc2cccs2)C2=NS(=O)(=O)c3ccccc32)cc1)c1ccccc1,57,1,-0.18
O=C1O[C@@H](c2ccccc2)[C@@H](c2ccccc2)N2[C@@H](c3ccc(OCCO)cc3)[C@]3(C(=O)Nc4ccccc43)[C@@H](C(=O)NC[C@H](O)c3ccccc3)[C@H]12,103*,.,-0.17
COc1ccc([Si](C)(C)[C@@H]2[C@@H](CCO)O[C@]3(C(=O)N(Cc4ccccc4)c4ccc(N5C(=O)c6cccc7cccc5c67)cc43)[C@H]2C)cc1,?,.,-0.18
C=CCN1C(=O)[C@@]2(O[C@@H](CCn3cc(CCO)nn3)[C@H]([Si](C)(C)c3ccc(OC)cc3)[C@H]2C)c2cc(N3C(=O)c4cccc5cccc3c45)ccc21,90*,.,-0.28
O=C(O)C1CC(=O)N(Cc2ccccc2)C1c1ccccc1 (stereo not drawn),-8,.,.
Nc1cc(N)cc(C(=O)OCN2C(=O)c3ccccc3C2=O)c1,-13,0,-0.18
COc1ccc(-c2oc3ncn(CCO)c(=N)c3c2-c2ccc(OC)cc2)cc1,0,.,.
COc1cccc(CNC(=O)c2cnn3c(C)c(Cc4c(C)cc(C)cc4C)c(C)nc23)c1,142*,.,.
Cc1ccccc1N/C(=N\S(=O)(=O)c1ccccc1)c1ccccc1,48,.,.
COC(=O)CCCCCCC(=O)N/N=C/c1c(F)c(F)c(F)c(F)c1F,266*,.,0.03
C=CCN1C(=O)[C@]2(O[C@H](CCn3cc(CCO)nn3)[C@@H]([Si](C)(C)c3ccc(OC)cc3)[C@@H]2C)c2cc(N3C(=O)c4cccc5cccc3c45)ccc21,97*,.,-0.17
COCCOC(=O)N1C(=O)[C@@]2(c3cc(C#CCCO)ccc31)[C@H](C(=O)N1CCN(c3ncccn3)CC1)[C@H]1C(=O)O[C@H](c3ccccc3)[C@H](c3ccccc3)N1[C@@H]2c1ccccc1OCCO,166*,.,-0.46
COc1ccc([Si](C)(C)[C@@H]2[C@@H](CCO)O[C@]3(C(=O)N(Cc4ccccc4)c4ccc(NC(C)=O)cc43)[C@H]2C)cc1,67,.,0.45
CCOC(=O)c1cnc2ccc(OCC)cc2c1N1CCN(c2ccccc2)CC1,128*,-1,0.49
CCOC(=O)CC(Nc1nc(N2CCOCC2)nc(N2CCOCC2)n1)c1ccc(C)cc1 (stereo not drawn),1,.,.
COC(=O)COc1cccc(NC(=O)c2ccc(Br)cc2)c1,20,-3,.
C[C@H](CO)N1C[C@H](C)[C@@H](CN(C)S(=O)(=O)c2ccc(Oc3ccccc3)nc2)OCc2cnnn2CCCC1=O,2,.,0.069
SMILES,ROS inducer,PD-1 reversal,YB-1 expr inh
Cc1noc(C)c1NC(=O)Nc1ccc2c(c1)C(=O)N([C@H](C)CO)C[C@@H](C)[C@H](CN(C)C(=O)Nc1c(C)noc1C)O2,105*,.,0.066
C[C@H](CO)N1C[C@H](C)[C@H](CN(C)S(=O)(=O)c2cn(C)cn2)Oc2ncc(C#Cc3ccc(C(F)(F)F)cc3)cc2C1=O,7,.,0.13
C[C@H]1CN([C@@H](C)CO)C(=O)c2cccc(NC(=O)C3CC3)c2O[C@@H]1CN(C)Cc1ccc(Oc2ccccc2)cc1,94*,.,0.0039
C[C@@H]1CN([C@H](C)CO)C(=O)c2cccc(N(C)C)c2O[C@H]1CN(C)Cc1ccc2c(c1)OCO2,-4,.,0.24
C[C@H](CO)N1C[C@H](C)[C@H](CN(C)C(=O)Nc2cccc3ccccc23)Oc2ncc(-c3cccc(F)c3)cc2C1=O,60,.,-0.27
CC1C2CC(CC1(C)C)N(C(=O)c1ccc(N3C(=O)c4ccccc4C3=O)cc1)C2 (stereo not drawn),-9,.,.
CC(C)c1ccc(S(=O)(=O)N2CCOCC2)cc1,-1,.,.
CN(C)CN1C(=O)c2ccccc2C1=O,-15,.,.
C[C@H]1CN([C@@H](C)CO)C(=O)c2cc(NC(=O)Nc3ccc4c(c3)OCO4)ccc2O[C@H]1CN(C)Cc1ccc(C(F)(F)F)cc1,34,-2,0.32
C[C@H](CO)N1C[C@H](C)[C@@H](CN(C)Cc2ccc(-c3ccccc3)cc2)Oc2ccc(N(C)C)cc2C1=O,94*,-2,0.12
COc1ccc(S(=O)(=O)Nc2ccc3c(c2)C(=O)N([C@H](C)CO)C[C@@H](C)[C@H](CN(C)Cc2ccc(-c4ccccc4)cc2)O3)cc1,14,2,.
Cc1ccc(-n2c(C)nnc2SCC(=O)Nc2c(C)cccc2C)cc1C,-23,-3,.
COc1c(O)cc2occ(-c3ccccc3O)c(=O)c2c1O,-10,2,0.012
CCCc1c(C#N)c(N)nc(SCCCN2CCN(c3cccc(Cl)c3)CC2)c1C#N,126*,.,.
Cc1ccc(S(=O)(=O)Nc2cccc3c2O[C@@H](CN(C)Cc2ccc(Oc4ccccc4)cc2)[C@@H](C)CN([C@H](C)CO)C3=O)cc1,54,-2,0.2
C[C@H](CO)N1C[C@H](C)[C@@H](CN(C)Cc2ccc(C(F)(F)F)cc2)Oc2c(NC(=O)Nc3ccc4c(c3)OCO4)cccc2C1=O,92*,-3,-0.37
C[C@H](CO)N1C[C@H](C)[C@H](CN(C)S(=O)(=O)c2cccs2)Oc2ncc(C#Cc3ccc(F)cc3)cc2C1=O,11,.,0.011
COc1cc(C)c2c(=O)c3c(O)cc(O)cc3oc2c1,-3,1,-0.26
C=CCNC(=O)COc1ccc(C(C)C)cc1,27,.,.
C=CCN1C(=O)[C@@]2(O[C@@H](CCO)[C@H]([Si](C)(C)c3ccc(OC)cc3)[C@H]2C)c2cc(NC(C)=O)ccc21,106*,.,-0.25
COC(=O)c1cc(C)sc1NC(=S)Nc1cnn(C)c1C(N)=O,-6,1,.
CCC(Sc1nc(Nc2ccc(F)cc2)c2ccccc2n1)C(=O)Nc1ccc2c(c1)OCO2 (stereo not drawn),118*,.,.
O=C(CSc1nc2ccccc2c(=O)[nH]1)Nc1ccccc1Cl,-1,-1,.
O=C(COc1ccc(Cl)cc1)NCCC12CC3CC(CC(C3)C1)C2,1,.,.
O=C(c1ccccc1)N1Cc2ccccc2[C@H]2OC(c3ccc(OCCCO)cc3)=N[C@@]2(CCS(=O)(=O)c2ccccc2)C1=O,100*,.,-0.56
Cc1nn(-c2ccccc2)nc1CNC(=O)c1ccc(N(C)C)cc1,0,.,.
